Results reported in publication PMC12820563, “FoxP3 forms a head-to-head dimer in vivo and stabilizes its multimerization on adjacent microsatellites”.
In all, about 16,000 sequences were measured (“rpm ratio (pull-down/input)”: median about 0.5, highest 2% from about 5.5 on). Shown is part of a subset that was picked to be rich in the highest values.

The sequences below were run against T1, MBP-FoxP3dN (Mus musculus, UniProt Q99JB6 188-423) (assay: PD-seq (MBP pull-down with sequencing); 20 mM Tris-HCl pH 7.5, 100 mM NaCl, 1.5 mM MgCl2, 0.4 uM protein, 0.1 uM dsDNA library, 30 min, room temperature, amylose pull-down; high values mean tight binding). Details: protein: recombinant; tags: His6-MBP; chain copies: 2; dsDNA, one strand shown.
T1 sequence: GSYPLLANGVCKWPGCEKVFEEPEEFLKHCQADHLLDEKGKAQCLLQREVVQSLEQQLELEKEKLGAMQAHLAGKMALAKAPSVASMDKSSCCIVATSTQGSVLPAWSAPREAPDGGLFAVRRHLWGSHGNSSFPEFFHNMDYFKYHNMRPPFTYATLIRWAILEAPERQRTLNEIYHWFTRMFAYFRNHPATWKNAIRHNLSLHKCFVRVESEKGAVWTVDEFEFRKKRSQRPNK
Outline: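 A degenerate double-stranded DNA library, filled in with Klenow, was added at 0.1 µM to 0.4 µM His6-MBP-tagged mouse FoxP3 or FoxP1 fragment lacking the N-terminus, expressed in E. coli. Incubation lasted 30 min at room temperature in Tris pH 7.5 buffer with NaCl and MgCl2, after which complexes were collected on amylose resin, washed three times, digested with proteinase K to free the DNA, barcoded by PCR and sequenced by Illumina. Binding is the pooled-replicate reads-per-million enrichment of pull-down over input.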

Sequence | binding signal
GATGATTGTTCTCCCAGCTGATGAATTACTGATTTCGAGTAAACAAATTTTCCTAATCTTTCTGTTCAAGCGCCATCTAC | 0.523 RPM ratio (pull-down/input)
GATGATTGTTCTCCCAGCTGATGAATTTGCAGTATCGAGTAAACAAATTTTCCTAATCTTTCTGTTCAAGCGCCATCTAC | 1.49 RPM ratio (pull-down/input)
GATGATTGTTCTCCCAGCTGATGAATTTTTGCACTCGAGTAAACAAATTTTCCTAATCTTTCTGTTCAAGCGCCATCTAC | 0.699 RPM ratio (pull-down/input)
GATGATTGTTCTCCCAGCTGATGAATTTTGCAATTCGAGTAAACAAATTTTCCTAATCTTTCTGTTCAAGCGCCATCTAC | 5.75 RPM ratio (pull-down/input)
GATGATTGTTCTCCCAGCTGATGAATTTACGTCGTCGAGTAAACAAATTTTCCTAATCTTTCTGTTCAAGCGCCATCTAC | 0.839 RPM ratio (pull-down/input)
GATGATTGTTCTCCCAGCTGATGAATTTCCGTGCTCGAGTAAACAAATTTTCCTAATCTTTCTGTTCAAGCGCCATCTAC | 0.332 RPM ratio (pull-down/input)
GATGATTGTTCTCCCAGCTGATGAATTTTTTGCATCGAGTAAACAAATTTTCCTAATCTTTCTGTTCAAGCGCCATCTAC | 1.37 RPM ratio (pull-down/input)
GATGATTGTTCTCCCAGCTGATGAATTGTCGTGTTCGAGTAAACAAATTTTCCTAATCTTTCTGTTCAAGCGCCATCTAC | 0.915 RPM ratio (pull-down/input)
GATGATTGTTCTCCCAGCTGATGAATTGTTAGGCTCGAGTAAACAAATTTTCCTAATCTTTCTGTTCAAGCGCCATCTAC | 0.88 RPM ratio (pull-down/input)
GATGATTGTTCTCCCAGCTGATGAATTTCCCTTCTCGAGTAAACAAATTTTCCTAATCTTTCTGTTCAAGCGCCATCTAC | 0.295 RPM ratio (pull-down/input)
GATGATTGTTCTCCCAGCTGATGAATTCGGATGGTCGAGTAAACAAATTTTCCTAATCTTTCTGTTCAAGCGCCATCTAC | 0.433 RPM ratio (pull-down/input)
GATGATTGTTCTCCCAGCTGATGAATTGCTTATTTCGAGTAAACAAATTTTCCTAATCTTTCTGTTCAAGCGCCATCTAC | 2.46 RPM ratio (pull-down/input)
GATGATTGTTCTCCCAGCTGATGAATTGGCATCCTCGAGTAAACAAATTTTCCTAATCTTTCTGTTCAAGCGCCATCTAC | 4.28 RPM ratio (pull-down/input)
GATGATTGTTCTCCCAGCTGATGAATTCTGTTGATCGAGTAAACAAATTTTCCTAATCTTTCTGTTCAAGCGCCATCTAC | 6.26 RPM ratio (pull-down/input)
GATGATTGTTCTCCCAGCTGATGAATTGAACTGGTCGAGTAAACAAATTTTCCTAATCTTTCTGTTCAAGCGCCATCTAC | 0.209 RPM ratio (pull-down/input)
GATGATTGTTCTCCCAGCTGATGAATTAGTCGGATCGAGTAAACAAATTTTCCTAATCTTTCTGTTCAAGCGCCATCTAC | 0.297 RPM ratio (pull-down/input)
GATGATTGTTCTCCCAGCTGATGAATTTCGTCCCTCGAGTAAACAAATTTTCCTAATCTTTCTGTTCAAGCGCCATCTAC | 0.799 RPM ratio (pull-down/input)
GATGATTGTTCTCCCAGCTGATGAATTCTGCGGGTCGAGTAAACAAATTTTCCTAATCTTTCTGTTCAAGCGCCATCTAC | 0.928 RPM ratio (pull-down/input)
GATGATTGTTCTCCCAGCTGATGAATTCGCGCCATCGAGTAAACAAATTTTCCTAATCTTTCTGTTCAAGCGCCATCTAC | 2.63 RPM ratio (pull-down/input)
GATGATTGTTCTCCCAGCTGATGAATTTAAGTGCTCGAGTAAACAAATTTTCCTAATCTTTCTGTTCAAGCGCCATCTAC | 0.628 RPM ratio (pull-down/input)
GATGATTGTTCTCCCAGCTGATGAATTATCCCGGTCGAGTAAACAAATTTTCCTAATCTTTCTGTTCAAGCGCCATCTAC | 0.208 RPM ratio (pull-down/input)
GATGATTGTTCTCCCAGCTGATGAATTAGTTCTTTCGAGTAAACAAATTTTCCTAATCTTTCTGTTCAAGCGCCATCTAC | 0.409 RPM ratio (pull-down/input)
GATGATTGTTCTCCCAGCTGATGAATTCGGTAGGTCGAGTAAACAAATTTTCCTAATCTTTCTGTTCAAGCGCCATCTAC | 0.485 RPM ratio (pull-down/input)
GATGATTGTTCTCCCAGCTGATGAATTTTCCTTATCGAGTAAACAAATTTTCCTAATCTTTCTGTTCAAGCGCCATCTAC | 0.31 RPM ratio (pull-down/input)
